Reference: PMC4336329 (PLoS ONE, 2015)
The campaign covered roughly 310,000 compounds. About 14,000 (4.5%) showed an effect of 50% or more. The effect is printed as a negative number. The full list was thinned out, with strong results kept by preference.

target: human ether-à-go-go-related gene (hERG) potassium channel (human, UniProt Q12809); test: primary screen, population patch clamp on CHO cells stably expressing hERG; higher = less effect of the substance
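Also: peak tail current of the secondary pulse compared with the same well before compound.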

Chain of human ether-à-go-go-related gene (hERG) potassium channel (Q12809 whole entry, looked up): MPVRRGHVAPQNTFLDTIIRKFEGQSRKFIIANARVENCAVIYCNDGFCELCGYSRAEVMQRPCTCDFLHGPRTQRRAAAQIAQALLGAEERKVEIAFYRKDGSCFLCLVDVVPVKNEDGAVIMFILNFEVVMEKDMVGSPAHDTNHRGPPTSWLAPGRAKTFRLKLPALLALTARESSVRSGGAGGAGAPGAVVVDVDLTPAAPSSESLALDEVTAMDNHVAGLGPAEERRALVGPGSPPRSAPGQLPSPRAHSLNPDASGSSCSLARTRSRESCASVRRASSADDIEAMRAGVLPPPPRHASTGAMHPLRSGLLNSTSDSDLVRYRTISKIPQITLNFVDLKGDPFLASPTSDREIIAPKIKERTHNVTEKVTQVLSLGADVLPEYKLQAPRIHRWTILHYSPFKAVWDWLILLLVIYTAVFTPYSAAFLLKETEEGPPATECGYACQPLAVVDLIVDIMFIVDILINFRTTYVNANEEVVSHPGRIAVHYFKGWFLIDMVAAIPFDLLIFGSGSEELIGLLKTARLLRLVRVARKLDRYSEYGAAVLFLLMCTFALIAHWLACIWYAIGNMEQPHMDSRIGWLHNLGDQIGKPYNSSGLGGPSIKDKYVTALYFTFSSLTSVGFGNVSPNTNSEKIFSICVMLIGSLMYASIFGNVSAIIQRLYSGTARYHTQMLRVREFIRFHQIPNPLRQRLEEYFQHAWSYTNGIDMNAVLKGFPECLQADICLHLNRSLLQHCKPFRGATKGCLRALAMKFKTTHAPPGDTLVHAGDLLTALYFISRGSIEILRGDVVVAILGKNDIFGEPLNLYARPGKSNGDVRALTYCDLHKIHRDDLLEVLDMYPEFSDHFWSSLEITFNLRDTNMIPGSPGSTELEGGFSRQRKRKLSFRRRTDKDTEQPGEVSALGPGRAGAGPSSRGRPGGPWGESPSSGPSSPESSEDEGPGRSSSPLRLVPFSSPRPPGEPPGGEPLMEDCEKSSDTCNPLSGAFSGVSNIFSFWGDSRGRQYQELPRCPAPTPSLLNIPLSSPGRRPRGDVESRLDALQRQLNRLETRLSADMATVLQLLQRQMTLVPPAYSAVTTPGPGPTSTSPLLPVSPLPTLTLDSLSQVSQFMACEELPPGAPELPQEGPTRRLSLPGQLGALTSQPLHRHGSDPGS

SMILES | hERG current change (%, negative = inhibition) at 10uM
COc1ccc2nc(NC(=O)Cc3ccc(OC)c(S(=O)(=O)N4CCOCC4)c3)sc2c1 | -22.1%
COc1ccc(/C=N/NC(=O)CN2CCCC2)cc1 | -14.8%
CC1(C)CC(=O)C2=C(C1)N(CCN1CCOCC1)C1=C(C(=O)CC(C)(C)C1)C2c1cccc(Cl)c1 | -54%
Cc1ccc2nc3c(c(Nc4ccc5c(c4)OCCO5)c2c1)CCC3.Cl | -51.7%
CCNC(=O)CN(CCc1ccccc1)S(C)(=O)=O | 17.8%
COc1cccc(-c2sc3ccc(OC)cc3c2C#CCC(C)O)c1 (stereo not shown) | 25.8%
O=C(NCc1ccccc1Cl)C1CCN(S(=O)(=O)N2CCCC2)CC1 | 12.5%
Cc1cccc(Cn2c(N3CCc4ccccc4C3)nc3c2c(=O)[nH]c(=O)n3C)c1 | -4.89%
COc1cccc(-c2nn(-c3ccc(C)cc3)cc2C(=O)N2CCc3cc(OC)c(OC)cc3C2)c1 | -31.7%
[Cl-].c1ccc(C[n+]2c(-c3ccccc3)csc2Nc2ccccc2)cc1 | 19.6%
Cc1ccc(CNC(=O)C2CCN(c3nn4c(=O)cc(C)nc4s3)CC2)cc1 | -41.9%
O=C(Nc1ccccc1N1CCCC1)c1ccc(Br)o1 | -22.4%
CCOc1ccc(C(=O)Nc2nnc(C)s2)cc1OCC | -4.04%
Cc1cc(N(C)Cc2ccccc2)nc(-c2ccccc2)n1 | -24.1%
O=C(CSc1nnc(-c2cccnc2)n1Cc1ccco1)c1ccc2ccccc2c1 | -45.6%
COc1ccc(C(=O)NCc2nnc(SCC(=O)Nc3nnc(C)s3)o2)cc1 | 14.5%
O=C(CN1CCN(Cc2ccccc2)CC1)Nc1ccc(Cl)cn1 | -74.5%
N=c1c2c3c(sc2ncn1CCN1CCOCC1)CCCC3 | -16.9%
O=C(OCCOc1ccccc1Cl)c1ccc(-n2cnnn2)cc1 | -19.2%
N#CC(C#N)=C1C=CC=CN1/C(=C\c1ccco1)C(=O)c1ccc(Br)cc1 | -46.5%
CC(C)(C)c1ccc(C(=O)C2CCCN(C3CCC3)C2)cc1 (stereo not shown) | -18.4%
Cc1ccccc1SCC(=O)N1CCN(c2ccc(C(F)(F)F)cn2)CC1 | -38%

SMILES | hERG current change (%, negative = inhibition) at 10uM
COc1cccc(C2=NOC(C(=O)Nc3ccc(OC)c(OC)c3)C2)c1 (stereo not shown) | -11.8%
CN(CCCN1CCOCC1)C(=O)c1cc(COc2c(F)cccc2F)on1 | 2.44%
CC(C)C[C@H]1CN=C(Nc2ccccc2)N1CCC1CCCCC1 | -61.5%
C=CCOC(=O)C1=C(C)NC(=S)NC1/C=C/c1ccccc1 (stereo not shown) | -4.63%
O=C1NCCCC1C(=O)N/N=C/c1ccccc1 (stereo not shown) | -4.35%
COc1ccc(NC(=S)N(CCCN2CCOCC2)C(C)c2cc3ccccc3o2)cc1 (stereo not shown) | -78.4%
CC(=O)n1cc([C@@H]2C=C(C(=O)N3CCN(Cc4ccccc4)CC3)O[C@H](OCc3ccc(CO)cc3)C2)c2ccccc21 | -10.1%
COc1cc(-c2nnc(-c3ccncc3)o2)ccc1OCc1ccccc1 | 4.05%
CCOc1ccc(C(=O)NCCCCNC(=O)c2ccc(OCC)cc2)cc1 | 21.8%
CCOc1ccc(S(=O)(=O)N(CC)CC(=O)NCc2cccnc2)cc1 | -38%
Cc1cccc(NC(=O)c2ccc(S(=O)(=O)N3CCOCC3)cc2)n1 | 19.5%
Cc1onc(-c2ccccc2Cl)c1C(=O)N1CCN(C(=O)c2ccco2)CC1 | -16%
CCOC(=O)N1CCN(C(=O)C2CC(=O)N(c3ccc(OC)cc3)C2c2ccc(OC)cc2)CC1 (stereo not shown) | -13.2%
CCOc1cccc(CN2CCC(n3nccc3NC(=O)C3CC3)CC2)c1O | -64.2%
CC(=O)Nc1ccc(OCCC[n+]2ccccc2)cc1.[Cl-] | 40.4%
COc1cccc(NC(=O)N2CCN(c3cccc(C)c3)C(C)C2)c1 (stereo not shown) | -16%
Cc1ccc(S(=O)(=O)N(CC(=O)NCc2ccncc2)C2CCCCC2)cc1 | -63%
CCOc1ccc(C(=O)NCCNC(=O)c2ccc(OCC)cc2)cc1 | 9.15%
CC(=O)N1CCN(c2ccccc2NC(=O)c2ccco2)CC1 | -38.9%
COc1ccc(CC(=O)OC(C)C(=O)c2ccc(C)cc2)cc1 (stereo not shown) | 20.4%
Cc1c(NC(=O)CN2C(=O)c3ccc([N+](=O)[O-])cc3C2=O)c(=O)n(-c2ccccc2)n1C | 8.89%
COc1ccc(CCn2c(O)c(C=Nc3ccccc3F)c(=O)[nH]c2=O)cc1OC | 20.3%

SMILES | hERG current change (%, negative = inhibition) at 10uM
COc1ccccc1NC(=O)c1cc(-c2ccc(C)o2)nc2ccccc12 | -60.7%
CCn1ncc(Cl)c1C(=O)Nc1ccc2c(c1)CCC2 | 3.85%
CCn1c(SCC(=O)NCC(=O)Nc2ccc(F)cc2)nnc1-c1cccs1 | -25.1%
COC(=O)c1sc(S(=O)(=O)Nc2ccc(Br)cc2)c(C(=O)OC)c1C | 2.75%
CCOCCCNC(=O)C(NC(=O)c1cnccn1)c1ccc(C)cc1 (stereo not shown) | 30.4%
Cc1cc(=O)[nH]c2c1c(C)nn2C1CCCCC1 | -3.84%
Cc1c(Cc2ccccc2)c(=O)oc2cc(OCC(=O)NCC(O)c3ccccc3)ccc12 (stereo not shown) | 28.7%
N/C(=N\OC(=O)c1ccccc1[N+](=O)[O-])c1cccnc1 | -2.9%
CCOP(=O)(OCC)C(NC(=O)Nc1cccc(Cl)c1)c1ccccc1 (stereo not shown) | 5.75%
O=S(=O)(NC1CCSc2ccccc21)c1ccc(Cl)nc1 (stereo not shown) | -18.1%
Clc1ccc(CNc2nc(CN3CCOCC3)nc3scc(-c4ccccc4)c23)cc1 | -9.73%
COc1ccc(C(=O)CN2C(=O)NC3(CCCc4ccccc43)C2=O)cc1 (stereo not shown) | -36.2%
Cc1cc(C)n2nc(CC(=O)NC3CCCCCCC3)nc2n1 | -70.9%
Cc1cc(C)cc(NC(=S)N2CCN(c3ncccn3)CC2)c1 | 13%
CC(Oc1cccc(Cl)c1)C(=O)Nc1cc(S(=O)(=O)N2CCOCC2)ccc1N1CCCCC1 (stereo not shown) | 8.44%
CCOC(=O)N1CCN(C(=O)c2cccc(F)c2)CC1 | -17.9%
COc1ccc(CNc2ccc3c(c2)nc(C)n3C)cc1OC | -17.1%
COc1ccc(N2C(=O)C3C4C=CC(CC4)C3C2=O)c([N+](=O)[O-])c1 (stereo not shown) | -5.27%
O=C(N/N=C/c1ccc(O)cc1)c1csc2c1CCCC2 | -19.7%
Cc1nnc(SCCN2CCOCC2)n1-c1cccc(Cl)c1.O=C(O)C(=O)O | -4.95%
COC(=O)c1ccc(NC(=S)NC2CCCCC2)cc1 | 1.13%
CCN(CC)C(=O)Cn1cnc2sc(C(=O)Nc3cc(OC)c(OC)c(OC)c3)c(C)c2c1=O | 14.5%

SMILES | hERG current change (%, negative = inhibition) at 10uM
CNC(=O)OCc1cccc(COC(=O)NC)n1.Cl | 27.2%
CCC(C)NCCCOc1ccc([N+](=O)[O-])cc1.O=C(O)C(=O)O (stereo not shown) | -74.7%
Cc1cccc2c1-c1sc(C(=O)N3CCCCC3)cc1CO2 | -18.6%
Cc1ccccc1NC(=O)CSc1nnc2ccc(-c3ccncc3)nn12 | -69.5%
O=C(CCC(=O)N1CCOc2ccccc21)NCCCN1CCCCC1 | 7%
CC1CCN(CCCCOc2ccc(Br)cc2)CC1 | -69.4%
O=C(CSc1ncnc2c1nnn2Cc1ccc(F)cc1)NC1CCCCC1 | 11.8%
CCCCCCCn1c2c(c(=N)c3ccccc31)CCC2.I | -81.4%
CC(=C1C(=O)c2ccccc2C1=O)N1CCN(CCN=CC2=C(O)CC(C)(C)CC2=O)CC1 | -42.3%
Cn1c(CCN2CCOCC2)nc2cc(NC(=O)COc3ccc([N+](=O)[O-])cc3)ccc21 | -21.1%
Cc1[nH]nc2c1C1(CCC3(CC1)OCCO3)C(C#N)=C(N)O2 | -0.214%
Cc1cc(-c2ccc(C)c(S(=O)(=O)NCCCN(Cc3ccccc3)C(C)C)c2)on1 | -36.9%
CCC(C)(C)NC(=O)CN(C(=O)CCC(=O)Nc1ccccn1)c1ccc(F)c(Cl)c1 | -1.31%
CCN1CCN(c2ncnc3scc(-c4ccc(OC)cc4)c23)CC1 | -54.6%
COc1ccc(NC(=O)[C@H](NC(=O)[C@@H]2Cc3ccccc3CN2)c2ccccc2)cc1 | -50.3%
CCOC(=O)CSc1nc2cc3c(cc2cc1C#N)OCCO3 | 19%
CSc1ncccc1C(=O)OCC(=O)c1ccccc1 | 35%
CN(C)c1ccc(C(=S)N2CCCCC2)cc1 | 8.24%
COc1ccc(S(=O)(=O)NCc2ccccn2)c(C)c1C | 0.26%
CCOc1ccc(C(C(=O)NC2CCCCC2)N(CCOC)C(=O)c2snc(C(N)=O)c2N)cc1 (stereo not shown) | -47.5%
CCCN(CCC)CCCNC(=O)c1cn(CC)c2ccc(S(=O)(=O)N(C)C3CCCCC3)cc2c1=O | -74.3%
COc1ccc(C(=O)NCCc2ccc(C)cc2)cc1OC1CCN(C(C)=O)CC1 | -4.05%
